# Source: PubChem BioAssay (Tox21)
# “And” between values parts separate entries of the source, which are not always exact repeats. Identical values can stand only once. Results filed as inconclusive are left out. A call without a number means that no potency is given here. The source made the active and inactive calls. Unless noted, calls follow the shape of the dose curve; as a rule, active = well fitted curve in the direction sought with a large enough effect in the repeat runs; inconclusive = weak or mixed curves; inactive = no such curve, though single readings can be large; an effect the other way counts as inactive or inconclusive.
# What was measured:
# [1] = qHTS assay to identify small molecule antagonists of the retinoid acid receptor (RAR) signaling pathway - cell viability counter screen (AID 1159551); also: nearly all actives have a fitted effect of over 35% in size
# Summary of the method: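 ATP-based viability, C3RL4 cells, 6 h at 37 C with 1 uM final retinol co-added after compound; luminescence read 30 min post CellTiter-Glo, RT.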
# [2] = qHTS assay to identify small molecule antagonists of the retinoic acid receptor (RAR) signaling pathway (AID 1159552; also: nearly all actives have a fitted effect of over 50% in size; also: potency is read from the fitted curve at half-maximal effect)
# Summary of the method: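 Readout: luciferase luminescence, 30 min post-reagent at RT. Setup: C3RL4 RARE reporter cells, compounds plus retinol 1 uM final, 6 hr incubation at 37 C and 5% CO2.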
# [3] = qHTS assay to identify small molecule agonists of the retinoic acid receptor (RAR) signaling pathway (AID 1159553); also: potency is read from the fitted curve at half-maximal effect
# Summary of the method: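 Quantitative high-throughput format: the Tox21 10K library was tested on C3RL4 RARE-luciferase cells for 6 hr at 37 C and 5% CO2, with luminescence measured after a 30 min room-temperature reagent step.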
# [4] = qHTS assay to identify small molecule antagonists of the estrogen related receptor (ERR) signaling pathway from Tox21 library - cell viability counter screen (AID 1224834); also: nearly all actives have a fitted effect of over 30% in size; also: potency is read from the fitted curve at half-maximal effect
# Summary of the method: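 Compounds in DMSO were pinned onto ERR cells that had been incubated for 6 h, and the plates were held at 37 C for 17.5 h. CellTiter-Fluor reagent was then added and fluorescence was measured after 30 min.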
# [5] = biological target: Luciferin 4-monooxygenase (Photinus pyralis) (UniProt P08659); test: qHTS assay to identify small molecule inhibitors of firefly luciferase (AID 1224835); also: nearly all actives have a fitted effect of over 25% in size; also: potency is read from the fitted curve at half-maximal effect
# Summary of the method: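 Inhibition of purified Photinus luciferase is measured by luminescence. Substrate levels (D-luciferin, ATP) sit at their KM values. Each compound is tested in a concentration series.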
# [6] = qHTS assay to identify small molecule agonists of the constitutive androstane receptor (CAR) signaling pathway - cell viability counter screen (AID 1224836); also: nearly all actives have a fitted effect of over 45% in size; also: potency is read from the fitted curve at half-maximal effect
# Summary of the method: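 Compound titrations (15 concentrations) went onto HepG2-CYP2B6-hCAR cells 4 h after seeding, alongside PK11195 at a final 0.75 uM; a 23 h, 37 C/5% CO2 incubation preceded CellTiter-Fluor viability measurement.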
# [7] = qHTS assay to identify small molecule antagonists of the constitutive androstane receptor (CAR) signaling pathway - cell viability counter screen (AID 1224837); also: nearly all actives have a fitted effect of over 45% in size; also: potency is read from the fitted curve at half-maximal effect
# Summary of the method: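 Cells are seeded, rested 4 hr at 37 C/5% CO2, dosed with compound (15-point series) and 50 nM CITCO, incubated a further 23 hr, and then CellTiter-Fluor reagent is added before fluorescence is read. The line is HepG2 with stable hCAR and CYP2B6-2.2kb.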
# [8] = biological target: Nuclear receptor subfamily 1 group I member 3 (Homo sapiens) (UniProt Q14994); test: qHTS assay to identify small molecule antagonists of the constitutive androstane receptor (CAR) signaling pathway (AID 1224838);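 also: HepG2 cells stably expressing hCAR with CYP2B6 luciferase reporter stimulated by CITCO; nearly all actives have a fitted effect of over 40% in size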; also: potency is read from the fitted curve at half-maximal effect
# Summary of the method: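 Luminescence from a CYP2B6-2.2kb promoter reporter in hCAR-expressing HepG2 cells reflects CAR signaling. Cells received compounds at 15 concentrations and 50 nM CITCO (final), then incubated 24 h at 37 C/5% CO2.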
# [9] = biological target: Nuclear receptor subfamily 1 group I member 3 (Homo sapiens) (UniProt Q14994); test: qHTS assay to identify small molecule agonists of the constitutive androstane receptor (CAR) signaling pathway (AID 1224839); also: nearly all actives have a fitted effect of over 15% in size; also: potency is read from the fitted curve at half-maximal effect
# Summary of the method: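 In this screen, CAR-driven CYP2B6 promoter activity is measured by luminescence in HepG2-CYP2B6-hCAR cells after 24 h with test compounds and 0.75 uM PK11195 (final concentration).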
# [10] = qHTS assay to identify small molecule antagonists of the estrogen related receptor signaling pathway with the pleiotropic PPARgamma coactivator (PGC) from Tox21 10K library - cell viability counter screen (AID 1224840; active = well fitted cell-killing curve with a large enough effect in the repeat runs, not every such curve was filed as active; also: nearly all actives have a fitted effect of over 40% in size; also: potency is read from the fitted curve at half-maximal effect)
# Summary of the method: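 Cell viability is measured by CellTiter-Fluor fluorescence in PGC/ERR cells that receive compounds after a 6-hour attachment period and are then incubated 17.5 hours at 37 C.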
# [11] = qHTS assay to identify small molecule antagonists of the estrogen related receptor (ERR) signaling pathway - cell viability counter screen (AID 1224818);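 also: series mostly up to about 46 µM; viability measured after 17.5 h of compound exposure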
# Summary of the method: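 Quantitative high-throughput viability counter screen in ERR cells. Compounds (DMSO) incubated 17.5 h at 37 C; read-out was CellTiter-Fluor fluorescence.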
# [12] = qHTS assay to identify small molecule antagonists of the estrogen related receptor signaling pathway with the pleiotropic PPARgamma coactivator (PGC) cell viability counter screen (AID 1224822; also: series mostly up to about 46 µM)
# Summary of the method: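 Cytotoxicity in the PGC/ERR cell line is assessed with CellTiter-Fluor, read as fluorescence intensity 30 min after reagent addition, following 17.5 h compound treatment at 37 C.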
# [13] = qHTS assay to identify small molecule agonists of the RXR signaling pathway - cell viability counter screen (AID 1159529); also: nearly all actives have a fitted effect of over 50% in size; also: potency is read from the fitted curve at half-maximal effect
# Summary of the method: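 Same-well viability check after the LiveBLAzer FRET read: CellTiter-Glo added, luminescence measured after 30 min at room temperature. Reporter HEK 293T cells had been treated with compounds for 16 hr following a 5 hr preincubation.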
# [14] = biological target: Thyrotropin receptor (Homo sapiens) (UniProt P16473); test: qHTS assay to identify small molecule agonists of the thyroid stimulating hormone receptor (TSHR) signaling pathway (AID 1224843; calls by dose curve; also: nearly all actives have a fitted effect of over 45% in size; also: potency is read from the fitted curve at half-maximal effect)
# Summary of the method: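 A cell-based cAMP HTRF format was run in TSHR-transfected HEK293 cells, 800 per well. Treatment: 30 min, room temperature. Detection: 1 h with labelled cAMP and anti-cAMP cryptate. Concentration-response over 15 points, three replicates.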
# [15] = qHTS assay to identify small molecule antagonists of the estrogen related receptor signaling pathway with the pleiotropic PPARgamma coactivator (PGC) from Tox21 10K library (AID 1224841; call rule not given here; also: actives are mostly falling curves and most rising ones were filed inactive; nearly all actives have a fitted effect of over 50% in size; also: potency is read from the fitted curve at half-maximal effect)
# Summary of the method: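 Cells stably carrying the PGC/ERR reporter, seeded at 2,000 per well, received pin-transferred compounds 6 h post-plating. Exposure lasted 18 h at 37 C. Signal: One-Glo luminescence.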
# [16] = qHTS assay to identify small molecule agonists of the estrogen related receptor signaling pathway with the pleiotropic PPARgamma coactivator (PGC) from Tox21 10K library (AID 1224842); also: nearly all actives have a fitted effect of over 15% in size
# Summary of the method: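 Luminescence from One-Glo (30 min, room temperature) measured after PGC/ERR cells had 18 h at 37 C with pinned compound (23 nL in DMSO). Cells had been seeded at 2,000 per well and pre-incubated 6 h.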
# Sequence of Nuclear receptor subfamily 1 group I member 3 (Homo sapiens) (Q14994 whole entry, looked up): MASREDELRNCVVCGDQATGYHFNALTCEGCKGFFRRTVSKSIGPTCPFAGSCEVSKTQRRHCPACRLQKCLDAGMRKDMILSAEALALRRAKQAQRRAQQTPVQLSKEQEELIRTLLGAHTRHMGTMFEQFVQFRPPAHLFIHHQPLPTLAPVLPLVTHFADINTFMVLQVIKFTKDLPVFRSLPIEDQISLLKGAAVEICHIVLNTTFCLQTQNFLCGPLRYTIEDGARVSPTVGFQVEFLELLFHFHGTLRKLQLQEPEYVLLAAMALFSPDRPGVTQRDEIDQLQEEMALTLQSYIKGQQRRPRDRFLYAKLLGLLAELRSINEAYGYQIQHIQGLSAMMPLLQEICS
# Sequence of Luciferin 4-monooxygenase (Photinus pyralis) (P08659 whole entry, looked up): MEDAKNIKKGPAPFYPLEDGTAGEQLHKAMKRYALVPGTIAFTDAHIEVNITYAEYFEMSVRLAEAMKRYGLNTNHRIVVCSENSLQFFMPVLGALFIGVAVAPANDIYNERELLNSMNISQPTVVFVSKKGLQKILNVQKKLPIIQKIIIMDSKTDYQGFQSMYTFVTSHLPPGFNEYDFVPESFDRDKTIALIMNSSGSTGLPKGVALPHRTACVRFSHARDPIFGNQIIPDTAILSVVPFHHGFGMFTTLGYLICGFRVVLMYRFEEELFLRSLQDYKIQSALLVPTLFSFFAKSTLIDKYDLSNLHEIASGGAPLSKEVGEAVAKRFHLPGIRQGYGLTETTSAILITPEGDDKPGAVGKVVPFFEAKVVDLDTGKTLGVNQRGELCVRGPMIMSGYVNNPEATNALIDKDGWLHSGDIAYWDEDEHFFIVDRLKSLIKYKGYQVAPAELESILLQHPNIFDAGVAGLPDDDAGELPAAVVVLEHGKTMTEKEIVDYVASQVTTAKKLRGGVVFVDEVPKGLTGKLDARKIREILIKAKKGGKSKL
# Sequence of Thyrotropin receptor (Homo sapiens) (P16473 whole entry, looked up): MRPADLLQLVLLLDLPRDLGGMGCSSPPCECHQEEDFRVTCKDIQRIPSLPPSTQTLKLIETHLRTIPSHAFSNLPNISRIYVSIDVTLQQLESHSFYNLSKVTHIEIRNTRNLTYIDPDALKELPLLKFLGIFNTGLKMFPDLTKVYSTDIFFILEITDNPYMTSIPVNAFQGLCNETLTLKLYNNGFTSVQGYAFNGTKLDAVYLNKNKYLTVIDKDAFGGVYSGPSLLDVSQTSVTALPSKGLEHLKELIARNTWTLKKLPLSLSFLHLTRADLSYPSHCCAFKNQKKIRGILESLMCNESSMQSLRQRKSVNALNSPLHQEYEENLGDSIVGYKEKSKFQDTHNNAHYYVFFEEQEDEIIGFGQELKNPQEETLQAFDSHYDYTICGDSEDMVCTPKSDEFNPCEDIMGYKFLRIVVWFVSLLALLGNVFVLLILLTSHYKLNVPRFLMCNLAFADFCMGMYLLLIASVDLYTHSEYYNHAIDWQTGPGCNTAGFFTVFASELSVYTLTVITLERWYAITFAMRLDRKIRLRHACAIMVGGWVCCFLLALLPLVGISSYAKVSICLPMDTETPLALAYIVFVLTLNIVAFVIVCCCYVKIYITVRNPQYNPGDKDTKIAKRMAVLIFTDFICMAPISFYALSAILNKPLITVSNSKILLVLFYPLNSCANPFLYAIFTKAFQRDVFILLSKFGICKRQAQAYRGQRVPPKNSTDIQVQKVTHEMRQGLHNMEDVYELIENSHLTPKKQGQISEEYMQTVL
structure (smiles),measurement,setting,value
Brc1ccc(Oc2ccc(Br)cc2Br)c(Br)c1,Potency,[1],inactive
same,Potency,[2],inactive
same,Potency,[3],13.7 µM (active)
same,Potency,[4],inactive
same,Potency,[5],35.6 µM (active)
same,Potency,[6],inactive
same,Potency,[7],inactive
same,Potency,[8],inactive
same,Potency,[9],54.5 µM (active)
same,Potency,[10],inactive
CCO/N=C(\CC)C1=C(O)CC(c2c(C)cc(C)cc2C)CC1=O (stereo not given),Potency,[1],inactive
same,Potency,[3],inactive
same,Potency,[11],inactive
same,Potency,[12],inactive
same,Potency,[5],inactive
same,Potency,[6],inactive
same,Potency,[7],inactive
same,Potency,[9],inactive
CCN(CC)C(=S)S,Potency,[13],19.4 µM (active)
same,Potency,[4],54.9 µM (active) and 13.6 µM (active) and 24.3 µM (active)
same,Potency,[5],inactive
same,Potency,[6],54.9 µM (active) and 12.1 µM (active) and 19.3 µM (active)
same,Potency,[7],13.6 µM (active) and 17.2 µM (active)
same,Potency,[10],30.9 µM (active) and 6.08 µM (active) and 13.7 µM (active)
same,Potency,[14],inactive
N#CC(C#N)=NNc1cccc(Cl)c1,Potency,[1],inactive
same,Potency,[4],9.69 µM (active)
same,Potency,[5],35.6 µM (active)
same,Potency,[6],6.11 µM (active)
same,Potency,[7],6.86 µM (active)
same,Potency,[8],2.43 µM (active)
same,Potency,[9],inactive
same,Potency,[15],0.969 µM (active)
same,Potency,[16],inactive
same,Potency,[14],inactive
CCOP(=S)(NC(C)C)Oc1ccccc1C(=O)OC(C)C (stereo not given),Potency,[1],inactive
same,Potency,[2],54.5 µM (active)
same,Potency,[5],inactive
same,Potency,[6],inactive
same,Potency,[7],inactive
same,Potency,[9],7.7 µM (active)
same,Potency,[15],30.6 µM (active)
same,Potency,[14],inactive
O=c1[nH]c(Cl)c(Cl)cc1Cl,Potency,[1],inactive
same,Potency,[2],inactive
same,Potency,[4],inactive
same,Potency,[5],inactive
same,Potency,[6],inactive
same,Potency,[7],inactive
same,Potency,[9],inactive
same,Potency,[10],inactive
same,Potency,[14],inactive
NC1CCC(CC2CCC(N)CC2)CC1 (stereo not given),Potency,[1],inactive
same,Potency,[5],inactive
same,Potency,[6],inactive
same,Potency,[7],inactive
same,Potency,[9],inactive
Cc1c([N+](=O)[O-])cc2c(c1[N+](=O)[O-])C(C)(C)CC2(C)C,Potency,[1],inactive
same,Potency,[2],inactive
same,Potency,[3],inactive
same,Potency,[4],inactive
same,Potency,[5],inactive
same,Potency,[6],inactive
same,Potency,[7],inactive
same,Potency,[8],inactive
same,Potency,[9],12.2 µM (active)
same,Potency,[10],inactive
same,Potency,[14],48.6 µM (active)
ClC1=C(Cl)[C@]2(Cl)[C@@H]3[C@H]4C[C@H]([C@@H]5O[C@H]45)[C@@H]3[C@@]1(Cl)C2(Cl)Cl,Potency,[1],inactive
same,Potency,[2],inactive
same,Potency,[4],inactive
same,Potency,[5],inactive
same,Potency,[6],inactive
same,Potency,[7],inactive
same,Potency,[10],inactive
same,Potency,[16],inactive
same,Potency,[14],4.32 µM (active)
O=C(NC(=O)c1c(F)cccc1F)Nc1ccc(Oc2ccc(C(F)(F)F)cc2Cl)cc1F,Potency,[1],inactive
same,Potency,[5],inactive
same,Potency,[6],inactive
same,Potency,[7],inactive
same,Potency,[8],inactive
same,Potency,[10],inactive
CSC(=O)c1c(C(F)F)nc(C(F)(F)F)c(C(=O)SC)c1CC(C)C,Potency,[1],inactive
same,Potency,[4],inactive
same,Potency,[5],inactive
same,Potency,[6],inactive
same,Potency,[7],inactive
same,Potency,[10],inactive
CC(C)N(C(=O)CCl)c1ccccc1,Potency,[13],24.5 µM (active)
same,Potency,[4],21.7 µM (active)
same,Potency,[5],inactive
same,Potency,[6],68.6 µM (active) and 61.1 µM (active)
same,Potency,[7],54.5 µM (active) and 48.6 µM (active)
same,Potency,[8],54.5 µM (active) and 38.6 µM (active)
same,Potency,[9],inactive
same,Potency,[10],30.6 µM (active)
same,Potency,[16],inactive
same,Potency,[14],inactive
COC(=O)N(OC)c1ccccc1COc1ccn(-c2ccc(Cl)cc2)n1,Potency,[13],inactive
same,Potency,[3],inactive
same,Potency,[7],inactive
same,Potency,[8],inactive
same,Potency,[9],24.3 µM (active)
same,Potency,[10],inactive
same,Potency,[15],0.486 µM (active)
same,Potency,[14],inactive
CC(C)(C)c1ccc(OP(=O)(Oc2ccccc2)Oc2ccccc2)cc1,Potency,[1],inactive
same,Potency,[5],inactive
same,Potency,[6],inactive
same,Potency,[7],inactive
same,Potency,[8],inactive
same,Potency,[9],48.9 µM (active)
same,Potency,[10],inactive
same,Potency,[15],7.74 µM (active)
same,Potency,[16],inactive
c1ccc2nc(N3CCNCC3)ccc2c1,Potency,[1],inactive
same,Potency,[4],inactive
same,Potency,[5],inactive
same,Potency,[6],inactive
same,Potency,[7],inactive
same,Potency,[8],inactive
same,Potency,[9],inactive
same,Potency,[10],inactive
O=S(=O)(NS(=O)(=O)C(F)(F)F)C(F)(F)F,Potency,[1],inactive
same,Potency,[4],43.1 µM (active)
same,Potency,[6],24.3 µM (active)
same,Potency,[7],30.5 µM (active)
same,Potency,[10],inactive
C#CCC1=C(C)C(OC(=O)C2C(C=C(C)C)C2(C)C)CC1=O (stereo not given),Potency,[1],inactive
same,Potency,[3],inactive
same,Potency,[5],inactive
same,Potency,[6],inactive
same,Potency,[7],inactive
same,Potency,[8],inactive
same,Potency,[9],60.7 µM (active)
same,Potency,[16],inactive
same,Potency,[14],60.7 µM (active)
O=S1(=O)OCC2C(CO1)C1(Cl)C(Cl)=C(Cl)C2(Cl)C1(Cl)Cl (stereo not given),Potency,[13],43.6 µM (active)
same,Potency,[5],39.9 µM (active)
same,Potency,[9],17.2 µM (active)
same,Potency,[10],inactive
same,Potency,[14],17.2 µM (active)
O=[N+]([O-])[O-].[Tl+],Potency,[1],inactive
same,Potency,[6],inactive
same,Potency,[7],inactive
same,Potency,[10],inactive
same,Potency,[14],inactive
CCC(C)Nc1c([N+](=O)[O-])cc(C(C)(C)C)cc1[N+](=O)[O-] (stereo not given),Potency,[1],inactive
same,Potency,[2],inactive
same,Potency,[4],inactive
same,Potency,[5],71 µM (active)
same,Potency,[6],inactive
same,Potency,[7],inactive
same,Potency,[15],inactive
